# In PubChem BioAssay:
# Active and inactive are the calls of the source. Rule as the data show it, unless noted: active = inhibition above about 80%; inactive = the rest.
# What was measured:
# [1] = viability rescue of complex I mutant cybrids, primary screen, cell-based, galactose medium, ATP luminescence (AID 1645843;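 active = z-score of at least 1.8 in each of two replicates, scored against plate mean and spread of sample wells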;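 also: positive z means more ATP and so rescue of galactose-driven cybrid death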); conditions: complex I mutant cybrid cells, 72 h, stronger effect = higher value
# [2] = LFS_MB_P medulloblastoma growth inhibition, cell-based, chromothripsis tumors, cisplatin or BGB combos (AID 1671449); conditions: LFS_MB_P medulloblastoma cells;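 also: cells exposed for 96 hours; 0% = vehicle DMSO and 100% = killing by high DMSO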
# [3] = HDN33 neuroblastoma growth inhibition, cell-based, chromothripsis tumors, cisplatin or BGB combos (AID 1671450); conditions: HDN33 neuroblastoma cells, stronger effect = higher value;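 also: cells exposed to compound for four days; 0% = vehicle DMSO and 100% = cell killing by high DMSO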
# [4] = ICB984 medulloblastoma cell growth inhibition, synergistic combos for chromothripsis tumors, cisplatin or BGB combos (AID 1671451; call rule not given here;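 also: cells exposed for 96 hours before readout; 0% = vehicle DMSO and 100% = killing by high DMSO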); conditions: ICB984 medulloblastoma cells, drug combinations, stronger effect = higher value
# [5] = LFS_MB_1R medulloblastoma cell growth inhibition, synergistic combos for chromothripsis tumors, cisplatin or BGB combos (AID 1671452); conditions: LFS_MB_1R medulloblastoma cells, stronger effect = higher value;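 also: cells exposed for 96 hours before readout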
# [6] = HTB85 osteosarcoma cell growth inhibition, synergistic combos for chromothripsis tumors, BGB or cisplatin IC20 combos (AID 1671453); conditions: HTB85 osteosarcoma cells, drug combinations, stronger effect = higher value;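 also: cells exposed for 96 hours before readout; 0% = vehicle DMSO and 100% = high DMSO killing control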
# [7] = CRL2098 osteosarcoma cell growth inhibition, synergistic combos for chromothripsis tumors, BGB or cisplatin IC20 combos (AID 1671454); conditions: CRL2098 osteosarcoma cells, drug combinations, stronger effect = higher value;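 also: cells exposed for 96 h before readout; 0% = vehicle DMSO and 100% = killing by high DMSO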
# [8] = HD-MB03 medulloblastoma cell growth inhibition, synergistic combos for chromothripsis tumors, BGB or cisplatin IC20 combos (AID 1671455; in the data active = inhibition above about 83%;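 also: 0% = vehicle DMSO and 100% = high DMSO as cytotoxic control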); conditions: HD-MB03 medulloblastoma cells, stronger effect = higher value
# [9] = UWB1.289 ovarian carcinoma cell growth inhibition, synergistic combos for chromothripsis tumors, BGB or cisplatin combos (AID 1671456); conditions: UWB1.289 ovarian carcinoma cells, stronger effect = higher value;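 also: cells exposed to compound for four days; 0% = vehicle DMSO and 100% = killing by high DMSO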
# [10] = LFS_MB_2R medulloblastoma cell growth inhibition, synergistic combos for chromothripsis tumors, cisplatin combos (AID 1671457); conditions: LFS_MB_2R medulloblastoma cells, stronger effect = higher value;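 also: cells exposed to compound for four days before readout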
# [11] = MDA-MB-436 breast carcinoma cell growth inhibition, synergistic combos for chromothripsis tumors, BGB or cisplatin combos (AID 1671458; call rule not given here;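 also: cells exposed for 96 hours; 0% = vehicle DMSO and 100% = killing by high DMSO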); conditions: MDA-MB-436 breast carcinoma growth inhibition, drug combinations, stronger effect = higher value
# [12] = UWB1.289_BRCA1 ovarian cancer growth, cell-based, BGB or cisplatin combinations (AID 1671459); conditions: UWB1.289 BRCA1 ovarian carcinoma, drug combinations, stronger effect = higher value
# [13] = human astrocyte viability loss, single and combined drugs, cytotoxicity control for chromothriptic childhood tumor combination screen, cell-based, BGB or cisplatin IC20 combos (AID 1671460); conditions: Human astrocytes, drug combinations, stronger effect = higher value;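 also: cells exposed to compounds for 96 hours before viability readout; 0% = vehicle and 100% = killing control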
# [14] = growth inhibition of BT084 medulloblastoma cells, cell-based, ICGC_MB145, cisplatin and BGB IC40 combos (AID 1671461); conditions: drug combinations, stronger effect = higher value;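 also: cells exposed to drugs for 96 hours; 0% = vehicle DMSO and 100% = high DMSO full killing control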
# [15] = growth inhibition of RCMB18 medulloblastoma cells, cell-based, cisplatin and BGB IC40 combos (AID 1671462); conditions: stronger effect = higher value;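 also: cells exposed to compound for four days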
# [16] = growth inhibition of CRL1545 osteosarcoma cells, cell-based, cisplatin and BGB IC20 combos (AID 1671464); conditions: stronger effect = higher value;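 also: cells exposed to compound for 96 hours before readout; 0% = vehicle DMSO and 100% = high DMSO killing control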
# [17] = measured here: combination with BGB IC40, at 0.05 µM
# [18] = measured here: with BGB IC20 combination, at 0.5 µM
# [19] = measured here: with cisplatin IC20 combination, at 0.5 µM
# [20] = measured here: combination with cisplatin, at 0.5 µM
# [21] = measured here: combination with cisplatin, at 5 µM
structure (smiles),measurement,setting,value
Cc1cccc(-n2cc(CN(C)C(=O)C(=O)c3ccco3)cn2)c1,z-score,[1],0.6 (inactive)
C=C1CCC(O)CC1=CC=C1CCCC2(C)C1CCC2C(C)C=CC(C)C(C)C (centres undefined),inhibition,"[2]; at 0.5 µM, stronger effect = higher value",-12.3% (inactive)
same,inhibition,"[2]; measured here: combination with BGB IC20, at 0.005 µM",-24.6%
same,inhibition,"[2]; measured here: combination with BGB IC40, at 0.005 µM",-11.2%
same,inhibition,[2]; [17],-19.6%
same,inhibition,"[2]; measured here: combination with cisplatin, at 0.5 µM, stronger effect = higher value",-17.3%
same,inhibition,"[2]; measured here: combination with cisplatin, at 5 µM, stronger effect = higher value",-80.9%
same,inhibition,"[3]; BGB combo, at 5 µM",-2.75%
same,inhibition,[3]; at 0.5 µM,5.6% (inactive)
same,inhibition,"[3]; cisplatin combo, at 5 µM",6.61%
same,inhibition,[3]; [18],7.28%
same,inhibition,[3]; [19],3.61%
same,inhibition,"[3]; single agent, at 5 µM",5.11%
same,inhibition,"[4]; BGB IC20 combo, at 0.005 µM",-16.8%
same,inhibition,"[4]; BGB IC40 combo, at 0.005 µM",-28.1%
same,inhibition,"[4]; BGB IC40 combo, at 0.05 µM",22.2%
same,inhibition,[4]; at 0.5 µM,-8.49% (inactive)
same,inhibition,"[4]; cisplatin combo, at 0.05 µM",22.2%
same,inhibition,"[4]; cisplatin combo, at 0.5 µM",-55.6%
same,inhibition,"[4]; cisplatin combo, at 5 µM",-22.2%
same,inhibition,"[4]; measured here: 5 uM single agent, at 5 µM",-22.8%
same,inhibition,[5]; at 0.5 µM,14.3% (inactive)
same,inhibition,[5]; [17],15.9%
same,inhibition,[5]; [20],28.4%
same,inhibition,[5]; [21],4%
same,inhibition,[6]; at 0.5 µM,-12.4% (inactive)
same,inhibition,"[6]; measured here: with BGB IC20, at 0.5 µM",-26.3%
same,inhibition,"[6]; measured here: with BGB IC20, at 5 µM",9.36%
same,inhibition,"[6]; measured here: with cisplatin IC20, at 0.5 µM",-19%
same,inhibition,"[6]; measured here: with cisplatin IC20, at 5 µM",1.54%
same,inhibition,"[6]; single agent, at 5 µM",12%
same,inhibition,[7]; at 0.5 µM,-3.6% (inactive)
same,inhibition,"[7]; measured here: combination with BGB at IC20, at 0.5 µM",-1.76%
same,inhibition,"[7]; measured here: combination with cisplatin at IC20, at 0.5 µM",19.2%
same,inhibition,[8]; at 0.5 µM,-7.66% (inactive)
same,inhibition,"[8]; measured here: combo with BGB at IC20, at 0.5 µM",-6.27%
same,inhibition,"[8]; measured here: combo with cisplatin at IC20, at 0.5 µM",-11.7%
same,inhibition,[9]; at 0.5 µM,-2.68% (inactive)
same,inhibition,"[9]; measured here: inhibition with BGB combination, at 0.05 µM",-16.7%
same,inhibition,"[9]; measured here: inhibition with cisplatin combination, at 0.05 µM",-7.51%
same,inhibition,[10]; at 0.5 µM,-22.6% (inactive)
same,inhibition,[10]; [20],-24.1%
same,inhibition,[10]; [21],-14.6%
same,inhibition,[11]; at 0.5 µM,-12.5% (inactive)
same,inhibition,"[11]; measured here: BGB combination, at 0.5 µM",-17.5%
same,inhibition,"[11]; measured here: BGB combination, at 5 µM",-14.8%
same,inhibition,"[11]; measured here: cisplatin combination, at 0.5 µM",-15.7%
same,inhibition,"[11]; measured here: cisplatin combination, at 5 µM",-13.9%
same,inhibition,"[12]; BGB combination, concentration series, at 5 µM",18.4%
same,inhibition,[12]; at 0.5 µM,-4.82% (inactive)
same,inhibition,"[12]; cisplatin combination, concentration series, at 5 µM",27.5%
same,inhibition,[13]; at 0.5 µM,2.39% (inactive)
same,inhibition,"[13]; measured here: combo with BGB IC20, at 0.5 µM",0.485%
same,inhibition,"[13]; measured here: combo with cisplatin IC20, at 0.5 µM",-12%
same,inhibition,[14]; at 0.5 µM,-17.5% (inactive)
same,inhibition,"[14]; cisplatin combination, at 0.5 µM",-35.1%
same,inhibition,"[14]; cisplatin combination, at 5 µM",-77.9%
same,inhibition,"[14]; measured here: BGB IC40 combination 0.05 uM, at 0.05 µM",22.6%
same,inhibition,"[14]; single agent, at 5 µM",-13.5%
same,inhibition,[15]; at 0.5 µM,-6.63% (inactive)
same,inhibition,"[15]; cisplatin combo, at 5 µM",-19.4%
same,inhibition,"[15]; measured here: BGB IC40 combination, at 0.05 µM",-24%
same,inhibition,[15]; [20],-21.7%
same,inhibition,"[15]; single agent, at 5 µM",-13.3%
same,inhibition,[16]; at 0.5 µM,-21.7% (inactive)
same,inhibition,[16]; [18],16.4%
same,inhibition,[16]; [19],-40.8%
same,inhibition,"[16]; single agent, at 0.05 µM",37.2%
same,inhibition,"[16]; single agent, at 5 µM",10.9%
